Compound activity deposited in PubChem by several laboratories.
GIRK2 act = activators of NPY4-receptor-primed GIRK2 channels, summary, cell-based, HEK293, thallium flux; G protein-activated inward rectifier potassium channel 2 (Homo sapiens), P48051; HEK293 GIRK2/NPY4 cells, thallium flux fluorescence; activation (% efficacy), % for hits at 37.5 µM; 34,000 tested, under 10 active; AID 1259324, 2017;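 active = primary screen hit, no activity in plain HEK293 cells, and in GIRK2-only cells above 5% efficacy rising with concentration; inactive = the rest, including fluorescent compounds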;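 also: efficacy is normalized control-subtracted fluorescence 15 s after thallium addition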
Target sequence (P48051 whole entry, looked up): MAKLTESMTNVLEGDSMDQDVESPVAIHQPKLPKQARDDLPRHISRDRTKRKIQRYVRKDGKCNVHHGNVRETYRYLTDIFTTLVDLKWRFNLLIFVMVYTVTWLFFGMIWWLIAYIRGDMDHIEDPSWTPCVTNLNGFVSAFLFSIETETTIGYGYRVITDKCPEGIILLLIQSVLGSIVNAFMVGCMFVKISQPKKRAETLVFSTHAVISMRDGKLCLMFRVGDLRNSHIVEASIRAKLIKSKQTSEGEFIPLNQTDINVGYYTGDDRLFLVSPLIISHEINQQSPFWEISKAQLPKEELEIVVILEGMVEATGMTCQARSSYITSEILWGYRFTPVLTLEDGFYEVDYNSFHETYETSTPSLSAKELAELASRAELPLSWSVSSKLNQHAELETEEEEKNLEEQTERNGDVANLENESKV
AMPAR-TARP mod = modulators of GluA2-stargazin AMPA receptor complexes, primary screen, cell-based, membrane potential dye; Voltage-dependent calcium channel gamma-2 subunit (Mus musculus) + Glutamate receptor 2 …; HEK293 GluA2+stargazin, membrane potential dye (FDSS), glutamate EC50; hits were called plate by plate, in both directions; calls only at 30 µM; actives 3.5% (n = 40,000);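 active = any of four per-well response measures lying three or more SD from its plate-wide compound average, in either direction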
Calls only; i = inactive; nt = not tested or not shown; + = active, no number. This is one part of a sample in which hits are shown more often than they occur.

SMILES	GIRK2 act	AMPAR-TARP mod
CN(C)C(CNC(=O)C1CCCCC1)c1cccs1 (stereo not drawn)	i	i
O=C(Nc1ccc2ncsc2c1)c1cccc([N+](=O)[O-])c1	i	+
COC(=O)c1ccccc1N=Nc1c(N)[nH]n(-c2ccccc2)c1=O	nt	+
Cc1ccc(NC(=O)C2CCN(c3ccc(-c4cccs4)nn3)CC2)cc1F	i	i
COc1ccc(C(=O)NCC(c2cccc(OC)c2)N2CCOCC2)cc1 (stereo not drawn)	i	i
O=C(CCc1csc(NC(=O)c2ccc[nH]c2=O)n1)NCc1ccc(F)cc1	i	+
Cc1ccc(N2CCCS2(=O)=O)cc1NC(=O)Nc1ccc(Cl)c(Cl)c1	i	i
CC(=O)Nc1sc2c(c1-c1nc3ccccc3s1)CCN(Cc1ccccc1)C2	nt	i
CCC(=O)Nn1cnc2c(cnn2C(C)(C)C)c1=O	nt	i
CCOc1ccc(NC(=O)c2ccc(Oc3nccnc3N3CCCCC3)cc2)cc1	i	i
CC(C)(C)c1ccc(C(=O)N2CCC3(CC2)CC(=O)c2ccccc2O3)cc1	nt	i
Cc1ccc(C(CNC(=O)c2ccccc2C)N2CCOCC2)cc1 (stereo not drawn)	i	+
O=C(C1CCCC1)N1CCN=C1SCc1c(F)cccc1Cl	i	i
O=C1Cc2cc(NS(=O)(=O)c3ccc(Cl)s3)ccc2N1	nt	i
CC(O)CNC(=O)C(=O)Nc1ccc([N+](=O)[O-])cc1 (stereo not drawn)	nt	+
O=C(Nc1ccc2ncsc2c1)c1ccc(S(=O)(=O)N2CCc3ccccc3C2)cc1	i	i
Cc1cccc(-n2ncc3c(=O)n(CC(=O)N4CCc5ccccc54)cnc32)c1C	nt	i
Cc1cc(NC(=O)CSc2ccc(NC(=O)c3ccco3)nn2)on1	i	i
O=C(CCC(=O)c1ccccc1)NCCCn1cccc1	i	i
O=C(NCCc1ccccc1)C(=O)NCC1CCN(C(=O)COc2ccccc2)CC1	i	+
Cc1cc(N2CCOCC2)nc(N2CCN(C(=O)c3cnccn3)CC2)n1	i	+
COC(=O)c1scc(-c2ccc(C)cc2)c1S(=O)(=O)Nc1ccc(OC)c(OC)c1	i	i
Cc1cccc(Nc2ccc(N3CCN(S(=O)(=O)c4c(C)noc4C)CC3)nn2)n1	i	+
COc1ccc2nc(-c3ccc(Cl)c(NC(=O)c4ccco4)c3)cn2n1	i	nt
O=C(O)CCN1CCN(Cc2ccc(Cl)cc2)CC1	i	+
SMILES	GIRK2 act	AMPAR-TARP mod
Cc1nnc2ccc(N3CCN(S(=O)(=O)c4ccc(Cl)c(Cl)c4)CC3)nn12	i	i
COc1ccccc1C1(C(=O)N2CCC(c3cccs3)CC2)CCOCC1	i	+
COc1ccc(Cl)cc1NC(=O)NCC(O)Cc1ccccc1 (stereo not drawn)	i	+
O=C(NCC1(O)CCc2ccccc21)C1c2ccccc2Oc2ccccc21 (stereo not drawn)	i	nt
CCCN1C(=O)NC2(CCN(C(=O)C3CCCCC3)CC2)C1=O	i	i
Cc1oc(-c2ccccc2Cl)cc1C(=O)Nc1nccs1	nt	i
CCn1c(=O)c2c(nc3n(-c4ccc(OC)cc4)c(C)c(C)n23)n(C)c1=O	nt	i
CCc1ccc(S(=O)(=O)Nc2ccc3c(c2)N(C(=O)C(C)(C)C)CC3)s1	i	+
Cc1ccc(S(=O)(=O)c2c(C)nn(C(C)(C)C)c2OC(=O)c2ccccc2C)cc1	nt	i
CCOc1ccccc1C(=O)N1CCN(c2ncnc3c2nnn3-c2ccc(C)cc2)CC1	nt	i
O=C(Nc1sc2c(c1-c1nc3ccccc3s1)CCN(Cc1ccccc1)C2)c1cccs1	nt	+
COc1ccc(OC)c(-c2ccc(=O)n(Cc3ccc(Cl)cc3Cl)n2)c1	i	i
COc1cc(OC)cc(C(=O)NCCN2CCN(c3ccccc3F)CC2)c1	i	i
Cc1cc(NC(=O)c2ccc(Cc3ccccc3)cc2)n(C)n1	i	nt
COc1ccc(S(=O)(=O)N2CCCCC2CC(=O)NCc2ccccc2OC)cc1 (stereo not drawn)	nt	i
O=C(NC1CCCCC1)c1ncccn1	i	nt
COCCNC(=O)C(=O)NCc1ccco1	i	i
Cc1ccccc1OCC(=O)NCC1(O)CCOCC1	i	nt
COCCn1c(N)c(-c2nc3ccccc3n2C)c2nc3ccccc3nc21	i	+
COc1ccc(/C=C2\SC(=S)N(CC(=O)Nc3cccnc3)C2=O)cc1OC	nt	i
O=C(NCC#CCN1CCc2ccccc2C1)Nc1cccs1	i	i
COc1cc(NS(=O)(=O)c2ccc(NC(=O)C(C)Oc3ccc(C)cc3)cc2)nc(OC)n1 (stereo not drawn)	nt	i
COc1cn(-c2ccc(F)cc2)nc1C(=O)NCCCn1ccnc1	i	+
COc1ccc(S(=O)(=O)N2CCCCC2CC(=O)NCc2ccccc2Cl)cc1 (stereo not drawn)	nt	+
CCOC(=O)c1c(NC(=O)COc2cccc3c2CCN(Cc2ccc(Br)cc2)C3=O)sc2c1CCC2	nt	+
SMILES	GIRK2 act	AMPAR-TARP mod
COc1ccc(OC)c(-c2ccc(=O)n(Cc3cccc([N+](=O)[O-])c3)n2)c1	i	+
CSc1nn(CC(=O)Nc2cccc(Cl)c2)c(N)c1S(=O)(=O)c1ccccc1	nt	+
Cn1c(=O)[nH]c(=O)c2c1nc(Nc1ccc(C(N)=O)cc1)n2CC(=O)O	i	i
Cc1ccc(S(=O)(=O)NCC(c2ccc(F)cc2)N(C)C)cc1 (stereo not drawn)	i	i
O=C(COc1ccccc1)NCCOc1ccc2nnc(-c3cccc(F)c3)n2n1	nt	i
O=C(CCn1ccc(=O)[nH]c1=O)NC1CCCCC1N1C(=O)CSC1=O (stereo not drawn)	i	i
Cc1cc(C)cc(NC(=O)C(=O)NCCc2ccc3c(c2)CCCN3C)c1	nt	i
COc1ccc(C(=O)Nc2cc3c4c(c2)CCN4C(=O)CC3)cc1	i	+
Cc1ccc(N2CCCS2(=O)=O)cc1NC(=O)COc1ccccc1	i	i
Cc1ccc(C)c(OCC(=O)Nc2c(C)cccc2C(C)C)c1C	i	+
O=C(Nc1cccc([N+](=O)[O-])c1)c1ccc(=O)n(Cc2ccccc2Cl)c1	i	i
O=C(C1CC1)N1CCc2ccc(NS(=O)(=O)c3ccc(Cl)s3)cc21	i	+
O=C(NCC(O)(c1cccs1)C1CC1)c1ccco1 (stereo not drawn)	i	i
COC(=O)c1scc(-c2ccccc2)c1S(=O)(=O)N1CCN(c2ncccn2)CC1	nt	i
COc1cccc(NC(=O)Cn2cccc(-c3nc(-c4ccc(Br)cc4)no3)c2=O)c1	i	+
Cc1csc(NC(=O)CSc2nc(=O)n(CCCO)c3c2CCCC3)n1	i	i
O=c1[nH]c2c(s1)C1c3ccccc3OC3CCCC(S2)C31 (stereo not drawn)	nt	+
CSc1cccc(NC(=O)C(=O)N2CCN(c3cccc(Cl)c3)CC2)c1	nt	i
COc1ccccc1-c1ccc(N2CCC(C(=O)N3CCN(c4ccccc4OC)CC3)CC2)nn1	i	i
COc1ccc(N(CC(=O)NCc2ccccc2)S(=O)(=O)c2cccnc2)cc1	i	i
O=C(Nc1ccc2c(c1)CN(S(=O)(=O)c1ccccc1)CC2)c1ccc2nsnc2c1	i	+
CC(C)S(=O)(=O)c1cccc(C(=O)Nc2ccccc2-c2nc3ccccc3[nH]2)c1	i	i
CCCOc1cn(-c2ccc(F)cc2)nc1C(=O)NCCC(C)C	i	+
